From PubChem BioAssay
For some of these results: Results with a measured potency or affinity are listed apart. Active and inactive are the calls of the source.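 The calls were made as follows, unless noted: active = earlier screen potentiator hit that boosts the TRPC4 ion channel at some dose, with a dose response; inactive = no potentiation, no dose response, or not a prior hit.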

Assays:
[1] = tested on: TRPC4 beta (transient receptor potential cation channel C4), mouse; assay: TRPC4 cation channel opening, retest – cell-based, Fluo4 calcium, HEK293 TRPC4beta/mu-opioid, duplicates, 10 µM, confirmation (AID 2426;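 active = fluorescence ratio normalized to control raised more than 50% in primary screen plus both repeat runs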;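 as to activation: percent rise of integrated ratio over buffer wells lacking compound which define 0%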); details: Fluo4 calcium fluorescence, at 10 µM; active compounds read high
[2] = tested on: transient receptor potential cation channel C4 beta (TRPC4), mouse; assay: TRPC4 cation channel opening, second retest – cell-based, second round, Fluo4, HEK293 TRPC4beta/mu-opioid, 1 µM, confirmation (AID 2461;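 active = primary screen active and over 50% activation in each of two duplicate runs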); details: Fluo4 calcium fluorescence, at 1 µM; active compounds read high
[3] = tested on: TRPC4 (transient receptor potential cation channel C4 beta), mouse; assay: potentiation of DAMGO EC20 TRPC4 response – cell-based, second round, Fluo-4, HEK293 TRPC4beta/mu-opioid, 1 µM, confirmation (AID 2554;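 active = primary screen hit whose fluorescence ratio, in both repeats, exceeds the weak agonist control mean by 3 SD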); details: DAMGO EC20, Fluo-4 calcium flux, at 1 µM; active compounds read high
[4] = tested on: TRPC4 beta (transient receptor potential cation channel C4), mouse; assay: potentiation of DAMGO EC20 TRPC4 response – cell-based, Fluo-4, HEK293 TRPC4beta/mu-opioid, confirmation (AID 2555;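 active = primary screen hit whose calcium fluorescence ratio, in both repeats, exceeds the weak agonist control mean by 3 SD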); details: DAMGO EC20, Fluo-4 calcium flux, at 10 µM; active compounds read high
[5] = biological target: Short transient receptor potential channel 4 (Mus musculus) (UniProt Q9QUQ5); assay: blockers of DAMGO-evoked TRPC4 calcium flux – cell-based, Fluo4, HEK293 TRPC4beta/mu-opioid, confirmation (AID 2636;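 active = calcium signal cut by more than 3 SD below the full-agonist control yet still positive, in both repeats and the earlier primary screen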); details: at 10 µM; active compounds read high
Sequence of Short transient receptor potential channel 4 (Mus musculus) (Q9QUQ5 whole entry, looked up): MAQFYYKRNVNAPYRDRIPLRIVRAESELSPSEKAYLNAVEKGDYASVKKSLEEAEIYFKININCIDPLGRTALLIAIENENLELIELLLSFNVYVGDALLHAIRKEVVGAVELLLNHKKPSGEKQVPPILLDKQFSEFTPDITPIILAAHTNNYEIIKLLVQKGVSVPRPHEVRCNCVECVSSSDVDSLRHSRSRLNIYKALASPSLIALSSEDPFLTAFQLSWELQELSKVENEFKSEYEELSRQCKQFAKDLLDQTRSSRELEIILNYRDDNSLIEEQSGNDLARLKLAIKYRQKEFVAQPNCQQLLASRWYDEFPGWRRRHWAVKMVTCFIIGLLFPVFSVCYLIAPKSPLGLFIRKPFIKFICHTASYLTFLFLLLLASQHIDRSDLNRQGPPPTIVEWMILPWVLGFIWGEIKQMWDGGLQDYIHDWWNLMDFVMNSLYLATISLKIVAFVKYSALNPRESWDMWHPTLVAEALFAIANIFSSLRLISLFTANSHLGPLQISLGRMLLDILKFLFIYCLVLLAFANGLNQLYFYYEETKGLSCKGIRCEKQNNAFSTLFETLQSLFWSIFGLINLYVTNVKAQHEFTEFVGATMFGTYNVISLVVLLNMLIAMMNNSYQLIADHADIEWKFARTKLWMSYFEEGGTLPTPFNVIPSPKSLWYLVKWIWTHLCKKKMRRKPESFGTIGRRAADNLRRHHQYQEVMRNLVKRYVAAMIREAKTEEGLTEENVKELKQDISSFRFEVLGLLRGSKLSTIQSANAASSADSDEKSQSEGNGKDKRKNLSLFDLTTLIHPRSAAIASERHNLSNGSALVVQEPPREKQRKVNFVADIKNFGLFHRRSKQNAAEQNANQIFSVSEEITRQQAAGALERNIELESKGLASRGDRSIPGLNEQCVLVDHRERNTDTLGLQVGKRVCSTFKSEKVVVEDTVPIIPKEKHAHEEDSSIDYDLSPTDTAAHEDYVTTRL

[6] = biological target: Short transient receptor potential channel 4 (Mus musculus) (UniProt Q9QUQ5); assay: blockers of DAMGO-evoked TRPC4 calcium flux – cell-based, second round, Fluo4, HEK293 TRPC4beta/mu-opioid, 1 µM, confirmation (AID 2637;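 active = calcium signal ratio cut to more than 3 SD under the fully stimulated control mean yet still positive, in both repeats and the primary screen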); details: at 1 µM; active compounds read high
[7] = biological target: Short transient receptor potential channel 4 (Mus musculus) (UniProt Q9QUQ5); assay: potentiation of DAMGO-evoked TRPC4 calcium signal – cell-based, HEK293 TRPC4/mu-opioid, Fluo-4 calcium, EC20 DAMGO, dose response (AID 434941);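 also: calcium entry triggered by an EC20 dose of DAMGO at the co-expressed mu-opioid receptor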
[8] = biological target: Short transient receptor potential channel 4 (Mus musculus) (UniProt Q9QUQ5); assay: block of DAMGO-driven TRPC4 calcium entry – cell-based, HEK293 TRPC4/mu-opioid, Fluo-4 calcium, dose response (AID 434942;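 active = primary screen inhibitor hit that blocks the TRPC4 channel at some tested dose, yielding a dose curve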)
[9] = biological target: Short transient receptor potential channel 6 (Mus musculus) (UniProt Q61143); assay: TRPC6 blockade by TRPC4 inhibitor hits – cell-based, HEK293, membrane potential dye, duplicate, selectivity assay for TRPC4 inhibitor project, confirmation (AID 434948;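 active = active in primary screen and both duplicates, each dropping signal beyond three positive-control SD with fluorescence still positive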); details: HEK293 TRPC6, membrane potential dye fluorescence, at 10 µM, stimulated with maximal-effect acetylcholine; active compounds read high
Sequence of Short transient receptor potential channel 6 (Mus musculus) (Q61143 whole entry, looked up): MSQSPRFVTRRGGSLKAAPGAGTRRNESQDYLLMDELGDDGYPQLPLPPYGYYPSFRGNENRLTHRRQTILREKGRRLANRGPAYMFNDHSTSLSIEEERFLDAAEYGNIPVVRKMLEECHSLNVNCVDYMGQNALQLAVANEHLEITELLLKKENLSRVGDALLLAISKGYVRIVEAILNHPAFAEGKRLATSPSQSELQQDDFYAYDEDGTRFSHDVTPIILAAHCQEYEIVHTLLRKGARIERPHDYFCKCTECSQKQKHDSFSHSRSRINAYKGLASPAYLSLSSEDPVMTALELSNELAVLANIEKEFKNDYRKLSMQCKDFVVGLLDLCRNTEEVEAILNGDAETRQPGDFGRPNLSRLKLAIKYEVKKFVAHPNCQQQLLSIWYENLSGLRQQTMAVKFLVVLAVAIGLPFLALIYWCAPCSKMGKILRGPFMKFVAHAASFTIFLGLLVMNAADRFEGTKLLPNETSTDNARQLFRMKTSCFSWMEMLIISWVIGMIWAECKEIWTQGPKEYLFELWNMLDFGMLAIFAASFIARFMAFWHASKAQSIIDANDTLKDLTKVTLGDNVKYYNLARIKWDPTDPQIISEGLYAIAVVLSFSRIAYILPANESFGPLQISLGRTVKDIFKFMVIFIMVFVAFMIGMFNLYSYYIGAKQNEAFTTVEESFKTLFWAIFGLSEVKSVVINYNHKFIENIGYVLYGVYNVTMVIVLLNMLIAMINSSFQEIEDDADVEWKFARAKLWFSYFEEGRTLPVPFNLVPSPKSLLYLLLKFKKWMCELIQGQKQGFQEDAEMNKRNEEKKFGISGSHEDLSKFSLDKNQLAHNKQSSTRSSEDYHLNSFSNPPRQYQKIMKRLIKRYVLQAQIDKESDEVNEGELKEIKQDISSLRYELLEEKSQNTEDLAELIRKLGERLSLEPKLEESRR

[10] = biological target: Short transient receptor potential channel 6 (Mus musculus) (UniProt Q61143); assay: TRPC6 opening by TRPC4 activator hits – cell-based, HEK293, membrane potential dye, duplicate, selectivity assay for TRPC4 activator project, confirmation (AID 434950;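 active = membrane potential signal rise above negative control mean plus 3 SD in both duplicates, also active in the earlier TRPC4 screen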;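 as to activation: 0% = buffer only wells and 100% = acetylcholine maximal-effect wells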); details: HEK293 TRPC6, membrane potential fluorescence, at 10 µM; activation: active compounds read high; outcome: activation
[11] = biological target: Short transient receptor potential channel 6 (Mus musculus) (UniProt Q61143); assay: positive modulators of mouse TRPC6 channel – HEK293 cells, membrane potential dye, duplicate, selectivity assay for TRPC4 potentiator project, confirmation (AID 434952;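 active = compound raising the membrane signal above positive-control mean plus 3 SD in both repeats, and a primary screen hit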); details: HEK293 TRPC6, membrane potential dye fluorescence, at 10 µM, maximal acetylcholine added after compound; active compounds read high
[12] = biological target: Short transient receptor potential channel 4 (Mus musculus) (UniProt Q9QUQ5); assay: calcium flux activators in TRPC4/5HT1a cells, counter-screen for TRPC4 activator project, cell-based, second counter screen, HEK293 TRPC4/5HT1a, Fluo-4 (AID 434977;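 active = calcium signal rise above buffer-control mean plus 5 SD in both duplicates, and also a hit in the primary screen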;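 as to activation: plate controls were assay buffer for no effect and maximal serotonin response for full effect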); details: Fluo-4 calcium flux, at 10 µM; active compounds read high
[13] = serotonin-gated TRPC4 signal block – cell-based, second counter screen, HEK293 TRPC4/5HT1a, Fluo-4, counter-screen for TRPC4 inhibitor project, confirmation (AID 434978;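 active = primary screen active whose calcium signal fell more than 3 SD beyond the full-serotonin control mean in both duplicate plates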;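 also: serotonin given first at submaximal then at maximal dose after compound preincubation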); details: Fluo-4 calcium flux, at 10 µM, serotonin added to trigger calcium flux; active compounds read high
[14] = tested on: TRPC4 (mouse), co-expressed with 5HT1a in HEK293; assay: enhancement of serotonin-evoked TRPC4 response – cell-based, second counter screen, HEK293 TRPC4/5HT1a, Fluo-4, counter-screen for TRPC4 potentiator project, confirmation (AID 434979;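 active = signal rise over 3 SD above mean of control wells given weak agonist, in both repeats and first screen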); details: Fluo-4 calcium flux, at 10 µM, serotonin added at its EC20 dose; active compounds read high
[15] = nonspecific calcium rise without TRPC4 – cell-based, HEK293 mu-opioid receptor line, counter-screen for TRPC4 activator project, confirmation (AID 449723;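 active = hit in primary screen, with calcium signal over 5 SD above buffer well mean in both duplicates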;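 also: counter screen cells carry the mu-opioid receptor alone and lack TRPC4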); details: HEK293 mu-opioid cells, Fluo-4 calcium fluorescence, at 10 µM; active compounds read high
[16] = nonspecific potentiation of DAMGO calcium response – cell-based, HEK293 mu-opioid receptor line, counter-screen for TRPC4 allosteric potentiator project, confirmation (AID 449724;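 active = calcium signal rise more than 3 SD above the low-dose agonist control mean, in both duplicate plates and the primary screen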;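 also: HEK293 cells carrying mu-opioid receptor only with no TRPC4 channel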); details: HEK293 mu-opioid receptor cells, Fluo-4 calcium flux, at 10 µM, compound added before EC20 DAMGO stimulus; active compounds read high

Compound: CC12CCCCN1CCCc1c2[nH]c2ccccc12 (configuration not stated)
- outcome [1]: inactive
- outcome [2]: inactive
- outcome [3]: inactive
- outcome [4]: inactive
- outcome [5]: inactive
- outcome [6]: inactive
- outcome [7]: inactive
- outcome [8]: inactive
- outcome [9]: inactive
- activation [10]: 35% (active)
- outcome [11]: inactive
- activation [12]: 8.77% (active)
- outcome [13]: inactive
- outcome [14]: inactive
- outcome [15]: inactive
- outcome [16]: inactive

Compound: CC(COc1ccccc1)N1CCC(CO)(CCc2ccccc2)CC1 (configuration not stated)
- outcome [1]: inactive
- outcome [2]: inactive
- outcome [3]: inactive
- outcome [4]: inactive
- outcome [5]: inactive
- outcome [6]: inactive
- outcome [7]: inactive
- outcome [8]: inactive
- outcome [9]: inactive
- activation [10]: 95.5% (active)
- outcome [11]: inactive
- outcome [12]: inactive
- outcome [13]: inactive
- outcome [14]: inactive
- outcome [15]: inactive
- outcome [16]: inactive

Compound: Cc1onc(-c2ccccc2)c1C(=O)NNC(=S)NC(=O)c1ccc2c(c1)OCO2
- activation [1]: 55% (active)
- outcome [2]: inactive
- outcome [3]: inactive
- outcome [4]: inactive
- outcome [5]: inactive
- outcome [6]: inactive
- outcome [7]: inactive
- outcome [8]: inactive
- outcome [9]: inactive
- outcome [10]: inactive
- outcome [11]: inactive
- activation [12]: 56.5% (active)
- outcome [13]: inactive
- outcome [14]: inactive
- outcome [15]: inactive
- outcome [16]: inactive

Compound: CN(C)CCCN(C(=O)c1ccc(S(=O)(=O)N2CCc3ccccc3C2)cc1)c1nc2ccc(F)cc2s1
- outcome [1]: inactive
- outcome [2]: inactive
- outcome [3]: inactive
- outcome [4]: inactive
- outcome [5]: inactive
- outcome [6]: inactive
- outcome [7]: inactive
- outcome [8]: inactive
- outcome [9]: inactive
- outcome [10]: inactive
- outcome [11]: inactive
- outcome [12]: inactive
- outcome [13]: inactive
- outcome [14]: inactive
- outcome [15]: inactive
- outcome [16]: inactive

Compound: Cc1ccc2[nH]c3c(N4CCc5ccccc5C4)ncnc3c2c1
- outcome [1]: inactive
- outcome [2]: inactive
- outcome [3]: inactive
- outcome [4]: inactive
- outcome [5]: inactive
- outcome [6]: inactive
- outcome [7]: inactive
- outcome [8]: inactive
- outcome [9]: inactive
- outcome [10]: inactive
- outcome [11]: inactive
- outcome [12]: inactive
- outcome [13]: inactive
- outcome [14]: inactive
- outcome [15]: inactive
- outcome [16]: inactive

Compound: Cc1sc(NC(=O)c2ccccc2)c(C(=O)NCCN(C)C)c1C
- activation [1]: 128% (active)
- outcome [2]: inactive
- outcome [3]: inactive
- outcome [4]: inactive
- outcome [5]: inactive
- outcome [6]: inactive
- outcome [7]: inactive
- outcome [8]: inactive
- outcome [9]: inactive
- outcome [10]: inactive
- outcome [11]: inactive
- activation [12]: 12.1% (active)
- outcome [13]: inactive
- outcome [14]: inactive
- outcome [15]: inactive
- outcome [16]: inactive

Compound: CN(C)CCNC(=O)c1scc2c1CCCC2
- outcome [1]: inactive
- outcome [2]: inactive
- outcome [3]: inactive
- outcome [4]: inactive
- outcome [5]: inactive
- outcome [6]: inactive
- outcome [7]: inactive
- outcome [8]: inactive
- outcome [9]: inactive
- activation [10]: 41.5% (active)
- outcome [11]: inactive
- activation [12]: 19.6% (active)
- outcome [13]: inactive
- outcome [14]: inactive
- outcome [15]: inactive
- outcome [16]: inactive
